Measured values from PubChem BioAssay AID504466 (National Center for Advancing Translational Sciences (NCATS), 2011).
The whole screen tested about 330,000 compounds, of which about 4,200 (1.3%) were called active. Another 6% or so got no clear call; they are omitted. Calls follow the shape of the dose curve; as a rule, active = well fitted activation curve with a large enough effect; inconclusive = small, poorly fitted or top-dose-only effect; inactive = no such curve, though single readings can be large or run the other way. Many of the other results were omitted from the sample, so actives are more common in it than they were.

Assay: qHTS screen for small molecules that induce genotoxicity in human embryonic kidney (HEK293T) cells expressing luciferase-tagged ELG1; also: nearly all actives have a fitted effect of over 60% in size; as to activity change, positive = activation: % of control where 0% means no effect
Conditions: HEK293T ELG1-luciferase reporter, luminescence, 16 h; series mostly up to 46 µM; activity change, positive = activation: at the top concentration
In short: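 Genotoxic stress is detected as increased luminescence from luciferase-tagged ELG1 in HEK293T cells, measured with ONE-Glo after a 16 hr treatment at 37 °C.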
Potency is read from the fitted curve at half-maximal effect.

Compound | activity change, positive = activation | Potency
COc1ccc(-n2nnnc2CNC(=O)c2ccc3ccccc3c2)cc1 | -1.6% (inactive) | –
C/C(=N\NC(=O)Cc1ccc(F)cc1)c1ccc(F)cc1 | -0.933% (inactive) | –
O=C(NCCc1cccc(F)c1)C1CCCN(c2nc3ccccc3s2)C1 (stereo unspecified) | -3.62% (inactive) | –
S=c1[nH]c(-c2cccs2)cn1-c1ccccc1 | 13% (inactive) | –
O=C(NCc1ccccc1Cl)c1csc2c1CCCCC2 | 1.64% (inactive) | –
CC(=O)Nc1ccc(S(=O)(=O)NCC(=O)OCC(=O)c2ccc[nH]2)cc1 | 0.0742% (inactive) | –
COc1ccc(C2(c3ccc(OC)cc3)NC(=O)N(CC(=O)Nc3cc(C)on3)C2=O)cc1 | -1.6% (inactive) | –
CC[C@]12c3[nH]c4cc(CCC(=O)N(C)C)ccc4c3CCN1C(=O)[C@@H](CC(=O)NCCCn1ccnc1)C[C@@H]2C(=O)N1CCN(C(=O)C2CC2)CC1 | 2.47% (inactive) | –
CCCN(CC1CC1)C(=O)COC(=O)c1ccc(C)cc1O | 0.402% (inactive) | –
COc1ccc(-c2nc(-c3ccccc3)no2)c(OC)c1 | – | 0.058 µM (active)
Cc1ccc(C(=O)NNC(=O)c2ccncc2)cc1S(=O)(=O)N1CCCCC1 | 1.41% (inactive) | –
O=C(NCCc1ccco1)c1ccc(OCc2cn3ccccc3n2)cc1 | 9.93% (inactive) | –
CC(C)Cn1c(SCC(=O)Nc2ccc(Cl)cc2F)nc(O)cc1=O | 0.616% (inactive) | –
NC(=O)c1c(NC(=O)c2ccccc2)sc2c1CCCC2 | – | 8.2 µM (active)
CC(=O)Nc1ccc(/C=N/NC(=O)c2cccs2)cc1 | – | 16.4 µM (active)
N#CCCN(C(=O)COC(=O)c1ccc2c(c1)OCCO2)c1ccccc1 | 0.0128% (inactive) | –
O=C(NN=Cc1ccc(N2CCOCC2)cc1)c1cc2ccccc2cc1O | -2.13% (inactive) | –
O=C(NC1CCCC1)c1cc(-c2ccccc2)on1 | – | 9.2 µM (active)
CSc1ncccc1C(=O)Nc1cccc(S(=O)(=O)N2CCOCC2)c1 | 0.493% (inactive) | –
CCc1c(C)sc(NC(=O)c2cccs2)c1C(N)=O | – | 18.4 µM (active)
O=C(CN1C(=O)NC2(CCCCCCC2)C1=O)NCc1ccc(F)cc1 | 1.1% (inactive) | –
O=C(Nc1cccc(S(=O)(=O)N2CCCCC2)c1)c1cncc(Br)c1 | -7.13% (inactive) | –
COc1ccc(-c2noc(CNC(=O)C(C)Oc3ccccc3)n2)cc1 (stereo unspecified) | -8.44% (inactive) | –
Cc1ccc(-c2noc(-c3ccccc3C(=O)NCC3CCCO3)n2)cc1 (stereo unspecified) | -1.12% (inactive) | –
CC(C)(C)OC(=O)C[C@@H]1C/C=C\C[C@@H](CC(=O)NCCO)C(=O)N[C@H](Cc2c[nH]c3ccccc23)COC1=O | 0.381% (inactive) | –
COc1ccc(N(Cc2ccccc2)S(=O)(=O)c2cccc(C(=O)O)c2)cc1 | 0.954% (inactive) | –

Compound | activity change, positive = activation | Potency
O=C(OCC(=O)N1CCN(C(=O)c2ccco2)CC1)c1c(Cl)cccc1Cl | 1.71% (inactive) | –
COc1ccc(-c2[nH]nc(-c3ccccc3)c2-c2nc3ccccc3[nH]2)cc1 | -0.244% (inactive) | –
COCCOC(=O)c1[nH]c2c(c1C)C(=O)CC(c1ccc(OC)cc1)C2 (stereo unspecified) | -0.128% (inactive) | –
COc1cccc(NC(=O)CSc2nnc(C3CCCCC3)n2N)c1 | -1.51% (inactive) | –
CCOc1ccc(NC(=O)c2ccc(NC(=O)COC(=O)c3ccc(NC(=O)CC#N)cc3)cc2)cc1 | – | 5.17 µM (active)
CSc1ccccc1NC(=O)c1cc(C2CC2)on1 | – | 23.1 µM (active)
COc1cccc(-c2ccc3c(c2)S(=O)(=O)c2cccc(C(=O)O)c2C3=O)c1OC | 2.09% (inactive) | –
COc1ccc(/C=N\NC(=O)c2sc(N)nc2C)cc1OC | 12.3% (inactive) | –
C=CC1=C(C(=O)O)N2C(=O)[C@@H](NC(=O)/C(=N\OCC(=O)O)c3csc(N)n3)[C@H]2SC1 | 0.264% (inactive) | –
Cc1ccc(-n2cc3ccc([N+](=O)[O-])cc3n2)cc1 | – | 2.91 µM (active)
COc1cc(/C=C/C(=O)OCC(=O)NCCCc2ccccc2)ccc1O | 5.01% (inactive) | –
Cc1sc(NC(=O)c2ccc3ncsc3c2)c(C(N)=O)c1C | – | 2.31 µM (active)
O=C(CSc1ccc(-c2ccc(F)cc2)nn1)Nc1ccc2c(c1)OCCO2 | 0.784% (inactive) | –
Cc1ccc(C)c(NC(=O)COC(=O)c2nn(C)c(=O)c3ccccc23)c1 | -0.628% (inactive) | –
CN(c1ccccc1)S(=O)(=O)c1ccc(C(=O)N2CCN(c3ccccc3Cl)CC2)cc1 | -2.82% (inactive) | –
c1ccc2[nH]c(-c3nc4ccccc4[nH]3)nc2c1 | – | 1.03 µM (active)
CCCc1cc(=O)[nH]c(SCC(=O)Nc2ccc(S(=O)(=O)N3CCCC3)cc2)n1 | -0.499% (inactive) | –
Cc1c(Cl)cnc(NC(=O)COC(=O)C2CCCC2)c1Cl | 4.12% (inactive) | –
O=C(c1cc(-c2ccc(O)cc2)on1)N1CCOCC1 | – | 4.61 µM (active)
Cc1ccccc1C(=O)Nc1ccccc1Sc1ccccc1 | 1.91% (inactive) | –
CCN(CC)S(=O)(=O)c1ccc(N2CCCC2)c(NC(=O)c2ccc([N+](=O)[O-])o2)c1 | -2.57% (inactive) | –
Oc1ccc(N=Cc2sc3ccccc3c2Cl)cc1 | -1.68% (inactive) | –
CC(C)(C)C(=O)Nc1ccc(-c2cn3cccnc3n2)cc1 | – | 18.3 µM (active)
COc1ccccc1Oc1ccc(N/C=C2/CCCC2=O)cc1 | 6.77% (inactive) | –
CCC(=O)Nc1ccc2nn(-c3ccc(F)cc3)nc2c1 | – | 1.46 µM (active)
O=C(Nc1ccccc1)c1ccc(NC(=O)c2cccs2)cc1 | 12% (inactive) | –

Compound | activity change, positive = activation | Potency
CCOc1cccc(C(=O)Nc2cnn(Cc3ccccc3)c2)c1 | 4.75% (inactive) | –
C=CCSc1nnc(NC(=O)c2ccc(NC(C)=O)cc2)s1 | 9% (inactive) | –
Cc1ccc(-c2csc(-c3c[nH]c4ccccc34)n2)cc1 | – | 23.1 µM (active)
COc1cccc(/C=C2\C=C(c3ccc(C)cc3)OC2=O)c1OC(C)=O | 5.23% (inactive) | –
CN(C(=O)COC(=O)Cc1ccccc1[N+](=O)[O-])C1CCS(=O)(=O)C1 (stereo unspecified) | 1.71% (inactive) | –
N#CCC(=O)Nc1ccc(C(=O)OCC(=O)Nc2sc3c(c2C#N)CCCC3)cc1 | -1.43% (inactive) | –
COc1ccc(C)cc1NC(=O)CSc1cccc[n+]1[O-] | 5.29% (inactive) | –
COc1ccc(-c2cc(C(=O)N3CCN(c4ccc(F)cc4)CC3)no2)cc1 | -14.8% (inactive) | –
Cc1ccc(C)c(NC(=O)CN(C)C(=O)COc2ccc3ccccc3c2)c1 | -2.21% (inactive) | –
O=C(COc1ccc(Br)cc1F)NCC1(N2CCCCC2)CCCCC1 | 0.0074% (inactive) | –
Cc1ccc(S(=O)(=O)N2CCN(C(=O)CN3C(=O)NC(C)(c4ccc(Cl)cc4)C3=O)CC2)c(C)c1 (stereo unspecified) | -3.81% (inactive) | –
O=C(NCc1ccccn1)c1cc2ccccc2oc1=O | – | 14.6 µM (active)
Cc1ccccc1NC(=O)NNC(=O)OC(C)(C)C | -0.874% (inactive) | –
Cc1ccc(C(=O)OCc2nc(N)nc(Nc3ccccc3C)n2)cc1 | 1.15% (inactive) | –
C/C(=N\NC(=O)Cc1ccc(Br)cc1)c1cccnc1 | 10.7% (inactive) | –
Cc1ccc(S(=O)(=O)NC[C@H]2O[C@@H](n3cnc4c(N)ncnc43)[C@H](O)[C@@H]2O)s1 | 4.37% (inactive) | –
COc1cc(/C=C/C(=O)OCC(=O)c2ccccc2)cc(OC)c1OC | 5.34% (inactive) | –
COC(=O)c1c(NC(C)=O)sc(C(=O)Nc2ccccc2OC)c1C | 0.157% (inactive) | –
Cc1cc(Cl)c(S(=O)(=O)Nc2ccc3c(c2)OCCO3)cc1OCC(N)=O | – | 23.1 µM (active)
CCn1c(SCc2ccccc2)nc2cc(OC)c(OC)cc2c1=O | 3.09% (inactive) | –
O=C(CNC(=O)c1ccccc1)NCC(=O)OCC(=O)c1ccccc1 | 1.91% (inactive) | –
Cc1ccc(C(=O)Oc2coc(CSc3nnc(NC(=O)c4cccs4)s3)cc2=O)cc1C | -3.29% (inactive) | –
N#CC(=C1SC=CS1)c1nc(-c2ccccc2)cs1 | – | 5.8 µM (active)
Cc1ccc(NC(=O)Cn2cnc3c(OCc4ccccc4)ncnc32)cc1C | 3.02% (inactive) | –
Cc1nn2c(=O)cc(COC(=O)c3ccc(NC(=O)C(C)(C)C)cc3)nc2s1 | -1.82% (inactive) | –
CCCCC(=O)Nc1ccc(C(=O)Nc2cc(C(F)(F)F)ccc2Cl)cc1 | 10.1% (inactive) | –

Compound | activity change, positive = activation | Potency
O=C(/C=C/NCc1ccc(F)cc1)c1ccccc1 | 11.6% (inactive) | –
CCOC(=O)C1=CN(Cc2ccc(Br)cc2)S(=O)(=O)NC1C (stereo unspecified) | 2.38% (inactive) | –
N=c1oc2ccccc2cc1C(=O)NCc1ccccc1 | 17.7% (inactive) | –
O=C1CCC/C=C\C[C@@H](CC(=O)N(CCO)Cc2ccccc2)C(=O)NCCO1 | 3.48% (inactive) | –
COc1cc(OC)cc(-c2sc3ccc(OC)cc3c2-c2ccc3cc[nH]c3c2)c1 | -0.81% (inactive) | –
COc1ccc(C(=O)Nc2ccccc2C(=O)N/N=C/c2ccc(O)c(OC)c2)cc1 | -12.2% (inactive) | –
COc1ccc(Br)cc1C(=O)NC(=S)Nc1cc(-c2nc3ccccc3[nH]2)ccc1C | 0.519% (inactive) | –
COc1ccc(NC(=O)CCCC2CCCCC2)c(OC)c1 | – | 18.3 µM (active)
COC(=O)c1ccc(OC(=O)c2cnccn2)cc1 | 0.398% (inactive) | –
Cc1cccc2c1N(CCOc1ccccc1)C(=O)C2=O | 5.53% (inactive) | –
COc1ccc(-c2nnc3ccc(SCc4ccccc4)nn23)cc1 | -0.849% (inactive) | –
COc1cccc(CC(=O)OCC(=O)NCc2ccc3c(c2)OCO3)c1 | 0.92% (inactive) | –
O=C(OCC(=O)N1CCCCCC1)c1ccc(Br)c(S(=O)(=O)N2CCOCC2)c1 | -3.75% (inactive) | –
c1ccc(CN2CCC(N=C3NN=C(c4ccc5c(c4)OCCO5)CS3)CC2)cc1 | 0.435% (inactive) | –
O=C(Nc1cccnc1)c1noc2c1CCCCC2 | – | 2.31 µM (active)
Cc1cc(C(=O)NNC(=O)c2ccccc2O)c(C)o1 | 0.664% (inactive) | –
COc1ccc2nc(NC(=O)NC3CCCCC3)sc2c1 | 21% (inactive) | –
O=C(Nc1cccnc1)c1cc(Cl)ccc1Cl | -3.11% (inactive) | –
COc1ccc2nc(NC(=O)[C@@H]3CCCN3C(=O)c3cccs3)sc2c1 | -1.22% (inactive) | –
O=C(COC(=O)c1cccnc1Cl)NC12CC3CC(CC(C3)C1)C2 | -4.16% (inactive) | –
COc1cc2c(-c3ccc4c(c3)OCO4)c(-c3ccsc3)oc(=O)c2cc1OC | 0.908% (inactive) | –
CC1CN(C(=S)SCC(=O)c2ccccc2)CC(C)O1 (stereo unspecified) | 14.6% (inactive) | –
NCCN1CCN2C(=O)CN(C(=O)c3ccccc3)CC12 (stereo unspecified) | -1.89% (inactive) | –
